Consider six compounds from PubChem BioAssay.

The inhibition is the relative decrease from the control value, in per cent.

Activity calls are given as the source filed them.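 The calls were made as follows, unless noted: active = differentiation response of at least 50%, scaled between solvent and reference control, from cells with both markers; inactive = the rest.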

Test [1] is described as follows: hit retest on RPL19A-GFP reporter strain – cell-based, S. cerevisiae, flow cytometry, cherry picks, mother/daughter gates, confirmation (AID 2270;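 active = GFP response below 50% of the DMSO control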). The note with it: 3 h, at 10 µM, stronger effect = lower value, 100 = same GFP as DMSO wells. For orientation: A flow cytometer gives signals particle by particle.
Test [2] can be described thus: yeast TOR pathway reporter LAP4-GFP change – cell-based, cherry picks, flow cytometry, mother/daughter gates, confirmation (AID 2271;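 active = GFP response above 150% of the DMSO control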;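 also: ratio of sample to DMSO plate mean so 100% equals DMSO level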). The note with it: S. cerevisiae LAP4-GFP strain, 3 h, at 10 µM, stronger effect = higher value, 100 means same as DMSO control.
Test [3] is described as follows: TOR pathway reporter MEP2-GFP, retest of hits – S. cerevisiae, flow cytometry GFP, cherry picks, confirmation (AID 2272;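 active = GFP response above 150% of the DMSO control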;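 also: ratio of well signal to plate DMSO mean so 100% equals DMSO level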). The conditions noted are these: S. cerevisiae MEP2-GFP strain, 3 h, at 10 µM, stronger effect = higher value.
A short description of test [4]: yeast AGP1-GFP fluorescence change, single-dose – cell-based, flow cytometry, S. cerevisiae, cherry picks, confirmation (AID 2273;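 active = GFP response above 150% of the DMSO level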;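 also: median GFP channel fluorescence over the whole cell population gate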). The note with it: S. cerevisiae AGP1-GFP strain, 3 h, at 10 µM.
Test [5] in a line: TOR pathway CIT2 reporter hit retest – S. cerevisiae, GFP fusion, cherry picks, mother/daughter gates, confirmation (AID 2274;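 active = GFP response above 150% of the DMSO level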). The note with it: S. cerevisiae CIT2-GFP strain, flow cytometry, 3 h, at 10 µM, stronger effect = higher value.
Test [6] is described as follows: reduced mouse 2C T cell binding to pMHC/ICAM-1 vesicles – MLPCN validation set, flow cytometry, LFA-1/ICAM-1 modulator project, pilot screen (AID 2523;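 active = response below a set limit, under 55% cells CD8-positive and vesicle-bound, and CD8 cells' 90th-percentile brightness under 279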;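 as to vesicle binding response: mean PE anti-B7-1 fluorescence of CD8+ cells relative to row control; 100% = QL9-loaded vesicles with DMSO vehicle in the same plate row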). The conditions noted are these: 2C mouse CD8+ T cells, at 7 µM, stronger effect = lower value; double positive events: measured here: CD8+/vesicle+ event percentage.
Test [7] concerns the target Integrin beta-1 (Homo sapiens) + Integrin alpha-4 (Homo sapiens) (UniProt P13612+P05556). Kind of test: alpha4beta1 integrin LIBS antibody binding reduction – U937 cells, HUTS-21 mAb, flow cytometry, validation set, VLA-4 allosteric modulator project, pilot screen (AID 2674;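 active = inhibition above 50%, about 3 SD of the validation set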;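 also: antibody binding induced by the VLA-4 ligand LDV present at three times its Kd; 0% = LDV ligand with antibody and no compound and 100% = antibody without LDV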). The note with it: HUTS-21 LIBS mAb binding, at 6.7 µM, stronger effect = higher value, binding induced by LDV ligand.

The nature of test [8]: calorie-restriction mimetic ROS inhibitors, yeast – validation compound set, pilot screen (AID 2706;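 active = superoxide response below 65% of plate, a cut near 3 SD across the whole screen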;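 also: yeast exposed to compound for one week at 30 degrees C before staining; 100% = mean of all compound wells on the same plate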). The conditions noted are these: S. cerevisiae aging, superoxide DHE fluorescence; at 10 µM, stronger effect = lower value.
The target in test [9] is Beta-adrenergic receptor kinase 1 (Homo sapiens) (UniProt P25098). Kind of test: GRK2 binders displacing RNA aptamer, biochemical, validation, human GRK2, bead flow cytometry (AID 488806;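 active = aptamer binding inhibition above 30%, about 3 SD of noise from non-fluorescent compounds; inactive = inhibition at or below 30%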). The note with it: bead-bound GRK2, FAM-aptamer displacement, at 10 µM, stronger effect = higher value.
Beta-adrenergic receptor kinase 1 (Homo sapiens), sequence (P25098 whole entry, looked up): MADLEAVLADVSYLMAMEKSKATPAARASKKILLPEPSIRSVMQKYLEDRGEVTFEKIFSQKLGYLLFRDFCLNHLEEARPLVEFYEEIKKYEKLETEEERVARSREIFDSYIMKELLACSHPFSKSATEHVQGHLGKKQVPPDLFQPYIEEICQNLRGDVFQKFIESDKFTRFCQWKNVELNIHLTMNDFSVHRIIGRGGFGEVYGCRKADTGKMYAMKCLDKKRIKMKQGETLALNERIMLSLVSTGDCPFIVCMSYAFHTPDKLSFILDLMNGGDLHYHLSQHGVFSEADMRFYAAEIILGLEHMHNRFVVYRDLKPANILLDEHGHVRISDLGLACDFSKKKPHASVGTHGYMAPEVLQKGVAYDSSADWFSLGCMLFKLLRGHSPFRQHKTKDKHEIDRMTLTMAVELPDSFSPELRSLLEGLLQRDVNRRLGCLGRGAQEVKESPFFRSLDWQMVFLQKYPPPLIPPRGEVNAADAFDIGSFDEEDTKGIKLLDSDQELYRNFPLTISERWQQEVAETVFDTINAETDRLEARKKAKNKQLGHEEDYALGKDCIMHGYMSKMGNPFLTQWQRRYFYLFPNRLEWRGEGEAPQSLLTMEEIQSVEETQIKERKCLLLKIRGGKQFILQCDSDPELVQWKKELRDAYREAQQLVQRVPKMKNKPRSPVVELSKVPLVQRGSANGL
The target of test [10] is Beta-2 adrenergic receptor (Homo sapiens) (UniProt P07550). Kind of test: agonist-induced loss of surface beta2AR – cell-based, FAP fluorogen, flow cytometry, validation set, pilot screen (AID 504459;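 active = percent response above 42, roughly 3 SD of non-fluorescent test compounds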;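 also: agonist-driven loss of surface beta2AR via internalization measured by FAP dye flow cytometry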). The note with it: Am2.2-beta2AR cells, at 10 µM, stronger effect = higher value.
Beta-2 adrenergic receptor (Homo sapiens), sequence (P07550 whole entry, looked up): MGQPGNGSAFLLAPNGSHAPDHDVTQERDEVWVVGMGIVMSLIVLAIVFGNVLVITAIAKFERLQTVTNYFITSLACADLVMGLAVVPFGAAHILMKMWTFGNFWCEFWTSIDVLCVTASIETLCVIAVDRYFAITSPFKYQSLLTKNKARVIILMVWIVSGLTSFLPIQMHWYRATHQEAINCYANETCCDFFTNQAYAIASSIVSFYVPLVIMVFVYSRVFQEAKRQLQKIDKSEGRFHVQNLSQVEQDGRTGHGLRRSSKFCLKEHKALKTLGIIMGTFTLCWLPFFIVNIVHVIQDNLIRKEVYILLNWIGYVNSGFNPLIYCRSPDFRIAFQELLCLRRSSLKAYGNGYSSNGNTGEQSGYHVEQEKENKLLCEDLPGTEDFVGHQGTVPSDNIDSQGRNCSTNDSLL
Test [11] deals with AP-2 complex subunit beta (Homo sapiens) (UniProt P63010). The test is described as follows: beta-arrestin/AP2 interaction blockers – biochemical, validation set, GST-AP2 beads, flow cytometry, pilot screen (AID 504541;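 active = inhibition above 54%, about 3 SD of non-fluorescent compounds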;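 also: AP2 carries R879A mutation and is captured from E. coli lysate; bead-bound FITC arrestin peptide fluorescence measuring arrestin peptide binding to AP2; 0% = DMSO wells and 100% = excess unlabeled arrestin peptide control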). The conditions noted are these: FITC arrestin peptide, at 10 µM, stronger effect = higher value, AP2 beta2 appendage fragment, R879A mutant.
AP-2 complex subunit beta (Homo sapiens), sequence (P63010 whole entry, looked up, the tested form may be a part, one chain of several): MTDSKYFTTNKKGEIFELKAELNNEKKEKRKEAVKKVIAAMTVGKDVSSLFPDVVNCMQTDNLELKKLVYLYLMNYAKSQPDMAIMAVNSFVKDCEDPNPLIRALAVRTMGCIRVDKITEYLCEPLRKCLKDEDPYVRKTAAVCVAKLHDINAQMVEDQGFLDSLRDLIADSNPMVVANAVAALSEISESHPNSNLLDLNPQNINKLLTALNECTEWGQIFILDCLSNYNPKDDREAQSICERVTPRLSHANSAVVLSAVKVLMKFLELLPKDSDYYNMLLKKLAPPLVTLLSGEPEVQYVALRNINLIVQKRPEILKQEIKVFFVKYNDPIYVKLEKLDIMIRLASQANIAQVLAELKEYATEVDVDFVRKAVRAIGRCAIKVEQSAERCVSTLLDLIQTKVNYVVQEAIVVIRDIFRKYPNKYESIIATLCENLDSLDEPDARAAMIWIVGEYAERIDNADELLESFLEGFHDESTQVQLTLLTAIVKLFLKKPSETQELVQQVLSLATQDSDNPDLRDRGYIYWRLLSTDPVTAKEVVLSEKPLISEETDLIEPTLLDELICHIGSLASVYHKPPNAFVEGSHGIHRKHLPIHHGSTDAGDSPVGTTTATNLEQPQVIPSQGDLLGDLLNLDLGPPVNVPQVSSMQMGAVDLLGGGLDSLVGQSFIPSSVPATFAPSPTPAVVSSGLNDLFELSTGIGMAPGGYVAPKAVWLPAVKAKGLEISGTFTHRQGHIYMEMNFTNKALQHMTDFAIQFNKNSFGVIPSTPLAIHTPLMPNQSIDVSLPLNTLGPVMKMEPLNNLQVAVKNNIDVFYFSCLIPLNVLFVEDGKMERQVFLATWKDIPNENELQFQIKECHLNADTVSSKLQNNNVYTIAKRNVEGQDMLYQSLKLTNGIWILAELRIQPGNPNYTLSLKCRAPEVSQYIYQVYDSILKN
Test [12] can be described thus: cytosolic pH regulators acting via V-ATPase – S. cerevisiae, pHLuorin, HTS validation (AID 504600; in the data active = response above about 15%;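 also: plate controls were DMSO for no effect and reference compound for full effect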). The conditions noted are these: V-ATPase proton transport, at 10 µM, stronger effect = higher value.
Test [13] relates to anti-desmoglein-3 scFv antibody binding to human DSG3. Kind of test: blockers of pathogenic pemphigus antibody–desmoglein-3 binding – biochemical, validation compound set, bead-based, flow cytometry, pilot screen (AID 588368;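 active = binding below the plate cutoff, the plate median minus 3 SD, with a reading above zero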;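 also: signal is the median channel fluorescence of bead-bound GFP antibody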). The conditions noted are these: Protein G beads, DSG3-Fc, scFv-GFP binding, at 10 µM, stronger effect = lower value.
Test [14] can be described thus: Nile Red efflux blockade in pump-expressing yeast – validation compound set, multiplex, phenotypic, pilot screen (AID 588506;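 active = efflux inhibition above 0.42, the validation set average plus 4 SD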;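 also: Nile Red retained in cells so higher fluorescence means more efflux inhibition; 0 = negative control wells and 1 = enniatin B 25 µM full block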). The note with it: S. cerevisiae pump-expressing triplex, Nile Red efflux flow cytometry; at 10 µM; stronger effect = higher value; the pumps come from Candida albicans.
Test [15] has as its target ATP-binding cassette sub-family B member 6 (Homo sapiens) (UniProt Q9NP58). The test is described as follows: blockers of ABCB6-driven porphyrin uptake – K562-ABCB6 cells, flow cytometry, validation set, pilot screen (AID 588550;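 active = inhibition above the screen-wide mean plus 3 SD, about 51%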;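 also: 0% = DMSO wells and 100% = benzethonium chloride 70 µM positive control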). The conditions noted are these: K562-ABCB6 porphyrin accumulation, 1 h, at 10 µM, stronger effect = higher value.
Test [16] is described as follows: AML differentiation inducers, ER-HoxA9 marrow cells – cell-based, GFP/MAC1 double positive, flow cytometry, validation set, primary screen (AID 588685).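 Also: compound exposure lasts four days before antibody staining and flow analysis; 0% = DMSO wells and 100% = 5 µM fulvestrant positive control.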 The conditions noted are these: stronger effect = higher value, normalized: vehicle 0, fulvestrant 100.

Integrin beta-1 (Homo sapiens) + Integrin alpha-4 (Homo sapiens), sequence (P05556 whole entry, looked up): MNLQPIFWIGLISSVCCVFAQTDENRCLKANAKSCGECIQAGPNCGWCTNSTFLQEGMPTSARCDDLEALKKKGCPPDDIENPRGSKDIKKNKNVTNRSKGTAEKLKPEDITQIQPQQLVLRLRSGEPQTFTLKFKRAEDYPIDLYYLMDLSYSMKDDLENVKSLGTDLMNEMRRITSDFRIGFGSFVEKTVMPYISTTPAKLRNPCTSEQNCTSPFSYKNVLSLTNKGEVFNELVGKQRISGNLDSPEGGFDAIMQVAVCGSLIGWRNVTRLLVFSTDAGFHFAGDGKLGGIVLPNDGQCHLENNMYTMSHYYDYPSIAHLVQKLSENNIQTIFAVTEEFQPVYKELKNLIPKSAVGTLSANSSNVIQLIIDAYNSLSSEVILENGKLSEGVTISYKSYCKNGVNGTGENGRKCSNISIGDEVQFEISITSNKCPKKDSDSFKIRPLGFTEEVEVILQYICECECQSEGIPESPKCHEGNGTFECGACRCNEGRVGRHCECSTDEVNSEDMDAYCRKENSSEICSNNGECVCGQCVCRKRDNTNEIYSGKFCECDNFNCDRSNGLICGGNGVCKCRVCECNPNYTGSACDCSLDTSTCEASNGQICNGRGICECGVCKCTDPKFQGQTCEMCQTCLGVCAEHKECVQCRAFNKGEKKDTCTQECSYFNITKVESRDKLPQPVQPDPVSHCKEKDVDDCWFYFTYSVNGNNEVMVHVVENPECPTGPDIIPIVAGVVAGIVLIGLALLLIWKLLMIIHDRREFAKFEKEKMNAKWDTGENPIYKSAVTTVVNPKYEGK
Integrin beta-1 (Homo sapiens) + Integrin alpha-4 (Homo sapiens), sequence (P13612 whole entry, looked up): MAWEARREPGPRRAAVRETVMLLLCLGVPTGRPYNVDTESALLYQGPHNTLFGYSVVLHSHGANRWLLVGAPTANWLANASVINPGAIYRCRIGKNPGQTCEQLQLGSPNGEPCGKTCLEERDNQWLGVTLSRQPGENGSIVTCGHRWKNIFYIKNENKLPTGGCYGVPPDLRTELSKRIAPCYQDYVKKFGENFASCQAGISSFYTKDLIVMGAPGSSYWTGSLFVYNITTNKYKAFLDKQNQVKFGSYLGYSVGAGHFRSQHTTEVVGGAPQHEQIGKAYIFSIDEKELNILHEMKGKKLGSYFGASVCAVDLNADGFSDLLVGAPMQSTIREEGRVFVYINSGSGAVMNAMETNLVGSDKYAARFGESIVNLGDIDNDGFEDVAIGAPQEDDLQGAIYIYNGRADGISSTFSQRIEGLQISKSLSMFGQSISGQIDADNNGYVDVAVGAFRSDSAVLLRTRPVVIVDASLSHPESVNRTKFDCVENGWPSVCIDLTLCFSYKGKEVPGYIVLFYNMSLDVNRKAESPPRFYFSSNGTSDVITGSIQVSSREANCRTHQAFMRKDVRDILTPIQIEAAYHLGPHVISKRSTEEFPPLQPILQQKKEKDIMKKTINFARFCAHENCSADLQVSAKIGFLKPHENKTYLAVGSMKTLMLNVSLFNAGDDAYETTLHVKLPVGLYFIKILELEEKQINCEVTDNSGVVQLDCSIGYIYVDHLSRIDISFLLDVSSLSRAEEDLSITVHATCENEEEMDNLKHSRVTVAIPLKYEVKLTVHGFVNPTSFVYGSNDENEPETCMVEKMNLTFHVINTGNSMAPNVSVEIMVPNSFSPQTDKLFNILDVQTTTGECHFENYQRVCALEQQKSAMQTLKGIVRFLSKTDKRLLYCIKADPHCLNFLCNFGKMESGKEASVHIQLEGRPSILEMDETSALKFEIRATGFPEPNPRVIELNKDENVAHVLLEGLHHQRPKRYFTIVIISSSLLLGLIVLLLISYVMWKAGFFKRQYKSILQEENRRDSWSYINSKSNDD
ATP-binding cassette sub-family B member 6 (Homo sapiens), sequence (Q9NP58 whole entry, looked up): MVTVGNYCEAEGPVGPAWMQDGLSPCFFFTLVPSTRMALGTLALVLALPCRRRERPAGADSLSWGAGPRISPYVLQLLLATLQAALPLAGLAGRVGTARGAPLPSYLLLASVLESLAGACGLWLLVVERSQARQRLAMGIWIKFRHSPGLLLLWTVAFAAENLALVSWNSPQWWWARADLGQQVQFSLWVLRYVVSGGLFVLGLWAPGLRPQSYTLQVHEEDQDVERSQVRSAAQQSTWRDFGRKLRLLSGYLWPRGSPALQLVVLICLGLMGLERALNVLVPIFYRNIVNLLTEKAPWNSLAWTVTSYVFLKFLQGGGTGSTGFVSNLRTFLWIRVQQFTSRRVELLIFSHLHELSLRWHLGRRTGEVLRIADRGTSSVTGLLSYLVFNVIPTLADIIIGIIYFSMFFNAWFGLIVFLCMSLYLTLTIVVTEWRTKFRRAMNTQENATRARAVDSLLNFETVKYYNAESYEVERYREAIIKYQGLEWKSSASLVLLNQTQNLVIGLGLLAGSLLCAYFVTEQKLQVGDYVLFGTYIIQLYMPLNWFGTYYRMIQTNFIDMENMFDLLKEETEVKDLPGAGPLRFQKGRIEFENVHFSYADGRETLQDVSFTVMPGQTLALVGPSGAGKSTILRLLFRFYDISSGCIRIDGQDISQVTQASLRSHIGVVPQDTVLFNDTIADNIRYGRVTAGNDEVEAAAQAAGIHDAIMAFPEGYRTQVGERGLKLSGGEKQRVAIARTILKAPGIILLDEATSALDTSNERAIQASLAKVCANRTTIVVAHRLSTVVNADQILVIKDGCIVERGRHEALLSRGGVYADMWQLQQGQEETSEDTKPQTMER

Take `Cc1cccc(N=c2oc3cc(O)ccc3cc2C(N)=O)c1`: the results for the GFP response vs DMSO in test [1] and in test [3] were 96.5% (inactive) and 106% (inactive), respectively. Moreover, the GFP response relative to DMSO in [2] was 100% (inactive). The values for the GFP response, % of DMSO in [4], in test [5] and in [5] (measured here: daughter cell gate) were 102% (inactive), 108% (inactive) and 90.5%, respectively.
For the compound `COc1cc2c(cc1OC)C1(CCCCC1)CN(C)C2`, in test [6], the double positive events was 57.3%. For the same compound, the vesicle binding response in test [6] was 258% (inactive). Moreover, the inhibition was 16% (inactive) in test [7], 4.18% (inactive) in test [11] and -22% (inactive) in [15]. In test [8], the superoxide response (% of plate) was 103% (inactive). Moreover, the aptamer binding inhibition in [9] was 5% (inactive). Moreover, the results for the response in test [10] and in test [12] were 5.44% (inactive) and 1.68% (inactive), respectively. For the same compound, the binding (% of control) in [13] was 89% (inactive). In test [14], the efflux inhibition (fraction of control) was 0.12 (inactive). Further, in test [16], the differentiation response is 4% (inactive).
Consider `O=C(Nc1ccccc1)OCC1CCCN2CCCCC12` (stereo unspecified), for which the double positive events in [6] amounted to 80%. Further, in [6], the vesicle binding response was 511% (inactive). Besides, the inhibition in test [7] is -0.27% (inactive); in test [11], -10.6% (inactive); in test [15] it was 16% (inactive). Besides, in [8], the superoxide response (% of plate) is 93.9% (inactive). The aptamer binding inhibition in [9] was -2% (inactive). The response in test [10] is -23.8% (inactive); in test [12], 1.1% (inactive). Further, the binding (% of control) in [13] is 112% (inactive). In test [14], the efflux inhibition (fraction of control) was -0.04 (inactive). Further, the differentiation response in test [16] is 63% (active).
On to `COc1ccc(C(=O)Nc2nc3ccccc3c(=O)[nH]2)cc1`, for which the double positive events in test [6] was 65.5%. The vesicle binding response in test [6] was 352% (inactive). Besides, the figures for the inhibition in [7], in test [11] and in test [15] were 3.67% (inactive), 4.94% (inactive) and 4% (inactive), respectively. The superoxide response (% of plate) in test [8] was 84.4% (inactive). Also, the aptamer binding inhibition in test [9] was 0% (inactive). The response is 37.4% (inactive) in test [10] and -8.54% (inactive) in [12]. In addition, the binding (% of control) in test [13] is 99.1% (inactive). Further, the efflux inhibition (fraction of control) in test [14] was -0.03 (inactive). In test [16], the differentiation response is 0% (inactive).
With `COc1ccc(/C=C2\CCn3c2nc2cc(C(=O)O)ccc2c3=O)cc1OC`, in test [6], the double positive events is 60.5%. For the same compound, the vesicle binding response in [6] was 178% (inactive). Also, the inhibition in [7] was 5.61% (inactive); in test [11] it was -3.78% (inactive); in test [15] it was 2% (inactive). Also, in test [8], the superoxide response (% of plate) was 108% (inactive). Further, the aptamer binding inhibition in [9] is 1% (inactive). For the same compound, the values for the response in [10] and in test [12] were 7.98% (inactive) and 0.13% (inactive), respectively. Also, the binding (% of control) in test [13] was 102% (inactive). For the same compound, in test [14], the efflux inhibition (fraction of control) was 0 (inactive). The differentiation response in test [16] is -8.96% (inactive).
Compound `COc1ccc2c(CCNC(=O)c3ccc([N+](=O)[O-])cc3)c[nH]c2c1` registered a double positive events in test [6] of 56.1%. In test [6], the vesicle binding response is 210% (inactive). Moreover, the inhibition in [7] was -5.89% (inactive); in test [11] it was -2.03% (inactive); in test [15], 4% (inactive). Besides, the superoxide response (% of plate) in test [8] was 105% (inactive). For the same compound, the aptamer binding inhibition in test [9] was 3% (inactive). Also, the response in test [10] was 7.52% (inactive); in [12], -0.21% (inactive). Besides, the binding (% of control) in [13] was 101% (inactive). Also, the efflux inhibition (fraction of control) in [14] is -0.03 (inactive). For the same compound, in [16], the differentiation response is -21.6% (inactive).
